Test results taken from the supplement of paper PMC7724964.

T1: NUP98 730-880 Nucleoporin2 (domain begin residue: 730, domain end residue: 880), P52948
T1 chain: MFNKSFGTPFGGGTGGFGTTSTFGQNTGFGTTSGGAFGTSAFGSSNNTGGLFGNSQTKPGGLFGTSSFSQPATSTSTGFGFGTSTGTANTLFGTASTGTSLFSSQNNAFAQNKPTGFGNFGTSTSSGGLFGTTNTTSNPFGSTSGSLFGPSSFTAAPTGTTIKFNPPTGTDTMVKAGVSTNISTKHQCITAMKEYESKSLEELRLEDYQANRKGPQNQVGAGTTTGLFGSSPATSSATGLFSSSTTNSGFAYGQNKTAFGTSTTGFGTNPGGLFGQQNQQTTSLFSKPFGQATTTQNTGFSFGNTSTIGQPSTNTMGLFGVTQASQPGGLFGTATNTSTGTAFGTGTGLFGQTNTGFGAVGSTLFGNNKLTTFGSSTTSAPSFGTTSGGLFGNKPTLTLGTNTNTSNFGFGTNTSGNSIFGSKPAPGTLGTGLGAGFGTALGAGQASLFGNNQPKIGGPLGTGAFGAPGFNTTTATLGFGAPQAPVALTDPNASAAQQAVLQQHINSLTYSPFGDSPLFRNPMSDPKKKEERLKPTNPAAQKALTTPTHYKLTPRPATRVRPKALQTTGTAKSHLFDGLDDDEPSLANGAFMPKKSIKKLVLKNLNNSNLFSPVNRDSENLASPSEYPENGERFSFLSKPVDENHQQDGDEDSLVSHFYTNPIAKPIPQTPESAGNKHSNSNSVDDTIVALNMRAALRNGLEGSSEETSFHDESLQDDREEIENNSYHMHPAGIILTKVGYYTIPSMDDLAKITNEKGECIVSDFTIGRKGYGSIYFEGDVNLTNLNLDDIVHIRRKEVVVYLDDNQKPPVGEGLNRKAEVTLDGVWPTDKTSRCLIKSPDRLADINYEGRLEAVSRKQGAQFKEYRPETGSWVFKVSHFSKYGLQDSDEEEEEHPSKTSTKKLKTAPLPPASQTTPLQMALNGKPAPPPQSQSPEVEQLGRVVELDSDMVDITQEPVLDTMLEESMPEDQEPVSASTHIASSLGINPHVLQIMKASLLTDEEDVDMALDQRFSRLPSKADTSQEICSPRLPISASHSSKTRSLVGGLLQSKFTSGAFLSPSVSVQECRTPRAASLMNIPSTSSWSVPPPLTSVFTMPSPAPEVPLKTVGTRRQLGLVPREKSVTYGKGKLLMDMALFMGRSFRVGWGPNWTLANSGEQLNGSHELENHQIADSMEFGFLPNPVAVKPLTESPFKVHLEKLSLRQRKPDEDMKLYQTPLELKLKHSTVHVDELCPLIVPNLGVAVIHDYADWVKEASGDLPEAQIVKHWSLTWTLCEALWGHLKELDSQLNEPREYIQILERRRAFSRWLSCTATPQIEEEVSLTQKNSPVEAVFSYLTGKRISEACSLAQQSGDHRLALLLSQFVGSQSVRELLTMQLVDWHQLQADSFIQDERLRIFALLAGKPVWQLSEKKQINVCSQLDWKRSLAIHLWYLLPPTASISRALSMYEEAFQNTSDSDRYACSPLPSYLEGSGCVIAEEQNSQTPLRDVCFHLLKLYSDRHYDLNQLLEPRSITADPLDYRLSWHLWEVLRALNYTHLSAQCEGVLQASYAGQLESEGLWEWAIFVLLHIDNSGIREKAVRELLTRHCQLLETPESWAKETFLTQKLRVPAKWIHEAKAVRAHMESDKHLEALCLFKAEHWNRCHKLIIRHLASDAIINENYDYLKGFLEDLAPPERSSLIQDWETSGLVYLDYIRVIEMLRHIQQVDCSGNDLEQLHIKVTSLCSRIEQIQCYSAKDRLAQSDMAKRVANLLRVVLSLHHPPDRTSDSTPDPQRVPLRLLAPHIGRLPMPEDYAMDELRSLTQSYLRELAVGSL

T2: NR1H4 256-474 Hormone_recep (domain begin residue: 256, domain end residue: 474), Q96RI1
T2 chain: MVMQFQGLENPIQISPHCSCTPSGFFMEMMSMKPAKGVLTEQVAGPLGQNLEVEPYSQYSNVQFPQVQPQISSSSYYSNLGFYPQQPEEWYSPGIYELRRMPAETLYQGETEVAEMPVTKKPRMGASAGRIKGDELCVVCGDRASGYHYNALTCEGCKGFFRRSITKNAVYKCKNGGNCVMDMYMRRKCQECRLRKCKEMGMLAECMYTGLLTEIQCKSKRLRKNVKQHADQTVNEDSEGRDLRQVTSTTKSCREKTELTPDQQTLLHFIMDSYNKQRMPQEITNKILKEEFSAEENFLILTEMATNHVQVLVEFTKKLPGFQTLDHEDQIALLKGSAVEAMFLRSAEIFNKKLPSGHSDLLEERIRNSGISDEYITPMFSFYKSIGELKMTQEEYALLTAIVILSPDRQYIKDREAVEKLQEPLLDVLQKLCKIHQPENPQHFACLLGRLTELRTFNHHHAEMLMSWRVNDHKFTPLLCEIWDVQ

T3: NR2C1 355-603 Hormone_recep (domain begin residue: 355, domain end residue: 603), P13056
T3 chain: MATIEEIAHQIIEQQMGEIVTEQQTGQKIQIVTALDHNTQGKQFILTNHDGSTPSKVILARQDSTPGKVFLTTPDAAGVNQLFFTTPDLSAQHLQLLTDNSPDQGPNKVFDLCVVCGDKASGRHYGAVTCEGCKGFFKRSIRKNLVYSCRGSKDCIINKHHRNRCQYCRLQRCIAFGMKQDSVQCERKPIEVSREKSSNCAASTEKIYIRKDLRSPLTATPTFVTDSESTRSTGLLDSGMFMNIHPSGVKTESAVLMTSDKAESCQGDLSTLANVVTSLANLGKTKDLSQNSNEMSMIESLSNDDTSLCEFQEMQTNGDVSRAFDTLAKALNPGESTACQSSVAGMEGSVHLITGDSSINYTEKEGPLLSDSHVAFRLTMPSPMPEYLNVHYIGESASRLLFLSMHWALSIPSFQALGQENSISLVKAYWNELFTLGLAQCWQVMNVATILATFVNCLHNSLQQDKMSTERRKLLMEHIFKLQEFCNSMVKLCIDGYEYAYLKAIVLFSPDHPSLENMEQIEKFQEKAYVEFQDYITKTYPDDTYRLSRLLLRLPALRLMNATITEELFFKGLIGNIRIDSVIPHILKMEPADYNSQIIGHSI

T4: NR4A2 327-598 Hormone_recep (domain begin residue: 327, domain end residue: 598), P43354
T4 chain: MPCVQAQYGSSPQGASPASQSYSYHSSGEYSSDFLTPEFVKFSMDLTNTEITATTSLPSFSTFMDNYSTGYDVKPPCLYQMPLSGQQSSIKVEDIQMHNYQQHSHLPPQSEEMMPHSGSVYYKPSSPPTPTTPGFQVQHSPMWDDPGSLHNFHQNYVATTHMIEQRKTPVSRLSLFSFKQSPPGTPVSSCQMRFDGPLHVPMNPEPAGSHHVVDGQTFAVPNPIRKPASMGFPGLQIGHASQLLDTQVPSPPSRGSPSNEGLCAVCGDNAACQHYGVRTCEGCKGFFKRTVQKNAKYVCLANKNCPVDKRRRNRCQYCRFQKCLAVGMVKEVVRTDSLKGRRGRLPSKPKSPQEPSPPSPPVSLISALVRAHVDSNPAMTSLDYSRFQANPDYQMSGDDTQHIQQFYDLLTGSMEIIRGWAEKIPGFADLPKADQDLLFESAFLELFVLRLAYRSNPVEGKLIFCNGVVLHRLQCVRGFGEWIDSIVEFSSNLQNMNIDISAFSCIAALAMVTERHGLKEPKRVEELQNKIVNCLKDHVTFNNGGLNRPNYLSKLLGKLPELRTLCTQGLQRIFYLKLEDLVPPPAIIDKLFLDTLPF

T5: NR1H3 204-447 Hormone_recep (domain begin residue: 204, domain end residue: 447), Q13133
T5 chain: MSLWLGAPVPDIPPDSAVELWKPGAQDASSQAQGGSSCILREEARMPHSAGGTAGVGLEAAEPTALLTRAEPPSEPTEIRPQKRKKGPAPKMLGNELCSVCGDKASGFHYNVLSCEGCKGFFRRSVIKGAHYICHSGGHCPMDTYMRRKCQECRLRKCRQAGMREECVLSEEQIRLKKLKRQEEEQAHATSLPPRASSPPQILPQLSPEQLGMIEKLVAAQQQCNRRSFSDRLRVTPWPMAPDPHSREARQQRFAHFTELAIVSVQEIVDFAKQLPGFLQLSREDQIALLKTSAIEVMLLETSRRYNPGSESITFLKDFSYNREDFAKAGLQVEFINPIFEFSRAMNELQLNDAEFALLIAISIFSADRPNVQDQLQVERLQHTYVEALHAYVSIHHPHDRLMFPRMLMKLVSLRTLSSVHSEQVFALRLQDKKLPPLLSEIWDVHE

T6: NXT1 1-140 NTF2 (domain begin residue: 1, domain end residue: 140), Q9UKK6
T6 chain: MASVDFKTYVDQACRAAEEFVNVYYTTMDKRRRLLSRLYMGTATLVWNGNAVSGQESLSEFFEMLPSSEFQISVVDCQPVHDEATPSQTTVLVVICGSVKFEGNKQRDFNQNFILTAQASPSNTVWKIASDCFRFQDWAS


Biological target: T1, NUP98 730-880 Nucleoporin2 (domain …
Assay: phage ELISA signal ratio (GST-PRM binding over GST background); higher = stronger binding of peptide-phage to the PRM
How it was run: (§1)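 An M13 phage library with randomized hexadecapeptides on the gene-8 major coat protein, each peptide lacking cysteine and flanked by glycine, was selected for five rounds against human peptide recognition domains fused to the C-terminus of glutathione S-transferase (GST) and expressed in 96-well plates. Approximately 48 clones from rounds 4 and 5 went to phage ELISA. The reported value is the ELISA signal on the GST-domain fusion over the signal on GST alone, and positive clones were sequenced.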

In order of falling “phage ELISA signal ratio” value:
1. WVGNNDWENEWPWVIL  7.89
2. QGWMPWDPQDLDWWVG  7.31
3. WAEWDASQPDWVPEYQ  4.87

Biological target: PAF1 165-376 Paf1 (domain begin residue: 165, domain end residue: 376), Q8N7H5
Assay: as above
How it was run: as §1

With WEQQWFEWTHIEGQDD the “phage ELISA signal ratio” value was 2.51.

Biological target: NR2E3 154-410 Hormone_recep (domain begin residue: 154, domain end residue: 410), Q9Y5X4
Sequence (Q9Y5X4 whole entry): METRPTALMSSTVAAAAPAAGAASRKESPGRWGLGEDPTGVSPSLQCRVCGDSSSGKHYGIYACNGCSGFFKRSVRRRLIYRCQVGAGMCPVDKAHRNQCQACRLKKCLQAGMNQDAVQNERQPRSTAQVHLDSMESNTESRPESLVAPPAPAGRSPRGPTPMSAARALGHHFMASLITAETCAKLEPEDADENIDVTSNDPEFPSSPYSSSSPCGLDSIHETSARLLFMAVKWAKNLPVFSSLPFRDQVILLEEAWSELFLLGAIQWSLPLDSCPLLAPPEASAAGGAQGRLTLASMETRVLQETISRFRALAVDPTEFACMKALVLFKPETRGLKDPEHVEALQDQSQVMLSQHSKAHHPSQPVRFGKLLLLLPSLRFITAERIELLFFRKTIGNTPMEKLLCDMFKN
Assay: as above
How it was run: as §1

In the case of DEWWMFYPQPMYDLWH, the “phage ELISA signal ratio” value is reported as 6.08.

Biological target: NXF1 565-619 TAP_C (domain begin residue: 565, domain end residue: 619)
Assay: as above
How it was run: as §1

In order of falling “phage ELISA signal ratio” value:
1. MAGPESLNFSWDYIMN  13.4
2. GDFGPDWFSFAWTEEM  13.4
3. EFINFTWMEAMGTPNS  13.2
4. SMEMMNFTWDPEWFIE  12.9
5. DIPFSFQWSTDMHPVS  6.7

Biological target: T2, NR1H4 256-474 Hormone_recep (domain …
Assay: as above
How it was run: as §1

In order of falling “phage ELISA signal ratio” value:
1. LAFGEWLDKEIGLAYF  14.3
2. GDLEQHLMEWWTREVF  12.3

Biological target: NR5A1 221-461 Hormone_recep (domain begin residue: 221, domain end residue: 461), Q13285
Sequence (Q13285 whole entry): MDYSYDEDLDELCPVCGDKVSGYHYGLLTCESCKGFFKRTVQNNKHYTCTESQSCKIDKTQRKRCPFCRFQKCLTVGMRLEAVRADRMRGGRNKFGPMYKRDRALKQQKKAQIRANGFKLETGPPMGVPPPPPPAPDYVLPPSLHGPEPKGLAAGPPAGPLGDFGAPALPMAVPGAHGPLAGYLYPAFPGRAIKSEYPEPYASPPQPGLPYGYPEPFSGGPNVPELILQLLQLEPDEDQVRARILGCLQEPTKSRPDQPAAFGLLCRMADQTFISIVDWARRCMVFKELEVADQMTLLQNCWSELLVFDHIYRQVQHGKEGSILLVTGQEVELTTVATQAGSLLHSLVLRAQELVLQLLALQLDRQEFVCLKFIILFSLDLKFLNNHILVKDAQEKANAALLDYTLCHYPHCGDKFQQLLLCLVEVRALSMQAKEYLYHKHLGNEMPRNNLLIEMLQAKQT
Assay: as above
How it was run: as §1

In the case of PYHDSWFYWPGLTEGV, the “phage ELISA signal ratio” value is reported as 5.49.

Biological target: NXF1 203-359 LRR_1 (domain begin residue: 203, domain end residue: 359)
Assay: as above
How it was run: as §1

In order of falling “phage ELISA signal ratio” value:
1. FETLWARHAQGQTQVE  22
2. VQMWSFEQIWVEHMMG  20.1
3. FENYWKGYQEVPLESR  18.9

Biological target: T3, NR2C1 355-603 Hormone_recep (domain …
Assay: as above
How it was run: as §1

In order of falling “phage ELISA signal ratio” value:
1. TELPPLPYAWQDYAHW  24.8
2. PYTGIWFGEYLHNFIP  9.25
3. AAPGSWDYSLLEFHYL  3.03

Biological target: T4, NR4A2 327-598 Hormone_recep (domain …
Assay: as above
How it was run: as §1

In order of rising “phage ELISA signal ratio” value:
1. SPFDFWPLQSWWFKTM  9.75
2. TMSLWPSSWDIITLNS  15
3. QTMQRQWLDILLSLEL  20.2

Biological target: T5, NR1H3 204-447 Hormone_recep (domain …
Assay: as above
How it was run: as §1

In order of rising “phage ELISA signal ratio” value:
1. SADSMYPELDWLVWAM  10
2. TQEMWDWVMMIEMTEF  14
3. QEWQAWMLSMEEGEMM  15.5

Biological target: PABPC1 544-623 PABP (domain begin residue: 544, domain end residue: 623)
Assay: as above
How it was run: as §1

In order of falling “phage ELISA signal ratio” value:
1. TIDWESVIKTYSPWLD  29.8
2. KPVPSFWVDWHVQAMT  20.9
3. LPGEYNMMEWRQAVMG  3.49

Biological target: T6, NXT1 1-140 NTF2 (domain begin residue: …
Assay: as above
How it was run: as §1

With QYNFLWEHLVQPRPAT the “phage ELISA signal ratio” value was 16.1.
